Screening data as filed in PubChem.
This is a sample that favours compounds with a hit; in the whole collection about 2.9% have one here.
S2 tox: Viability Counterscreen for Primary qHTS for Inhibitors of ATXN expression. 400,000 compounds, 0.49% hits. S2 cells (HEK-293 line with an ATXN2-luciferase reporter) viability, CellTiter-Fluor protease fluorescence, 24 h. Potency, µM (doses to about 56.7 µM), usual class: cytotoxic; also: nearly all actives have a fitted effect of over 40% in size
ATXN2 expr inh: Primary qHTS for Inhibitors of ATXN expression; AID 1745845, 2022; Potency, µM (titrated, usually from 57 µM), actives largely listed as inhibitors; HEK-293 ATXN2-luciferase reporter, luminescence, 24 h; 360,000 compounds, 0.72% hits; also: nearly all actives have a fitted effect of over 55% in size
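qHTS (up to 57 uM final) was run with 24 h compound exposure of reporter cells at 37 °C. Each well was multiplexed: SteadyGlo luminescence measured ATXN2-luciferase expression after a fluorogenic Gly-Phe-AFC viability readout (25 uM final).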
Nrf2 inh: Nrf2 qHTS screen for inhibitors. 360,000 compounds, 2.1% hits. Potency, µM (titrated, usually from 46 µM), hits mostly inhibitors. A549 ARE-Fluc reporter, luciferase luminescence, 18-24 h; also: nearly all actives have a fitted effect of over 60% in size
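Two sequential reads on A549 ARE_Fluc cells exposed to compound for 18-24 h: a CellTiter-Fluor fluorescence read for viability, then a luciferase luminescence read for Nrf2/ARE activity.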
Nrf2 activator: qHTS of Nrf2 Activators; AREc32 ARE-luciferase reporter (MCF7-derived line), luminescence, 24 h; Potency, µM (series often up to 46.1 µM), most hits filed as activators; 410,000 compounds, 0.31% hits; AID 624171, 2012; also: nearly all actives have a fitted effect of over 65% in size
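Quantitative high-throughput format: AREc32 reporter cells, 1000 per well, received compound by pin transfer and were incubated 24 hr at 37 deg C, 5% CO2, before Steady-Glo luminescence detection.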
A549 viability: Nrf2 qHTS screen for inhibitors: counterscreen for cytotoxicity; 390,000 compounds, 0.16% hits; A549 ARE-Fluc cells, CellTiter-Fluor viability, 18-24 h; Potency, µM (top dose mostly 46 µM), hits mostly inhibitors; AID 504648, 2011
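A549 ARE-Fluc cells in 5% FBS OPTI-MEM, 5000 cells/well, rested 2 h then exposed to compounds in concentration-response for 18-24 h at 37 °C. Viability by CellTiter-Fluor fluorescence (Ex 405/Em 525) after 30 min; luciferase luminescence (BugLite, 15 min, RT) read afterwards.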
Numbers stand for hits; n = inactive; u = inconclusive; x = no result shown; [ ] = remark or other dose. Calls follow the shape of the dose curve; as a rule, active = well fitted curve in the direction sought with a large enough effect; inconclusive = small, poorly fitted or top-dose-only effect, or another doubt; inactive = no such curve, though single readings can be large; an effect the other way counts as inactive or inconclusive.

SMILES	S2 tox	ATXN2 expr inh	Nrf2 inh	Nrf2 activator	A549 viability
Cc1ccc(NC(=O)CCNC(=O)c2ccc(Br)cc2)cc1S(=O)(=O)N1CCOCC1	u	n	n	n	n
O=C(Nc1ccc(N2CCCCC2)c(Cl)c1)c1ncn[nH]1	n	n	8.2µM	n	n
CCC(=NCCc1c(C)[nH]c2ccc(OC(F)(F)F)cc12)C1=C(O)CC(c2ccccc2)CC1=O (stereo unspecified)	u	n	20.6µM	n	u
COC(=O)c1cc(Br)ccc1NC(=O)Nc1ccc(C)cc1	u	n	u	n	n
COc1ccc(-c2nc(CN3CCN(c4cc(C)nc(C)c4)CC3)c(C)o2)c2ccccc12	u	11.2µM	n	n	n
CCc1ccc(S(=O)(=O)c2nnn3c2nc(Nc2ccc(F)cc2)c2cc(Cl)ccc23)cc1	n	n	9.2µM	n	n
COc1ccc(CCN2C(=O)CSC2=Nc2ccc(C(C)C)cc2)cc1OC	n	n	16µM	n	n
CC(NC(=O)c1cccc2c1Oc1ccccc1S2)C(=O)O (stereo unspecified)	n	n	x	n	x
OC(CNCC1COc2ccccc2O1)COCc1cccs1 (stereo unspecified)	n	n	n	n	u
Cc1oc(-c2cccc3ccccc23)nc1CN1CCN(c2ncnc3ccccc23)CC1	u	u	18.4µM	n	u
Cn1cc([N+](=O)[O-])c(C(=O)Nc2ccc3nc(-c4ccccc4)[nH]c3c2)n1	n	n	u	25µM	n
Oc1ccc(CNc2ccccc2C(F)(F)F)c2cccnc12	x	x	u	x	n
Cc1ccc(NC(=O)C2CCCN(S(=O)(=O)c3ccc4c(c3)CCCC(=O)N4)C2)cc1N(C)C (stereo unspecified)	u	n	16.4µM	n	n
CCCCn1nc2cc(C(=O)NCc3cc(C(F)(F)F)cc(C(F)(F)F)c3)ccc2c1OCC	n	n	18µM	n	n
C=CCC[C@@H](Cc1ccc(F)cc1)C(=O)OC[C@@H](Cc1c[nH]c2ccccc12)NC(=O)[C@@H](CC=C)CC(=O)NCCO	32µM	u	u	n	n
O=C(Nc1ccc(S(=O)(=O)N2CCCC2)cc1)C1CCN(S(=O)(=O)c2ccc(F)cc2)CC1	n	n	23µM	n	n
CN=c1scc(-c2ccc(F)cc2)n1/N=C/c1ccc(O)c(O)c1	u	u	21µM	n	n
CCCCC[C@H](C)N1C[C@H](COCc2ccccc2)Oc2cc(N3CC[C@H](N(C)C)C3)ccc2S1(=O)=O	x	u	x	n	x
COc1ccc(C2c3c(-c4ccccc4O)n[nH]c3C(=O)N2Cc2ccco2)cc1 (stereo unspecified)	u	n	n	n	n
O=C(Nc1ccc(Oc2c(F)c(F)c(F)c(F)c2F)cc1)OC1CCN2Cc3ccccc3N=C12 (stereo unspecified)	u	u	23.1µM	n	20.6µM
Cc1ccc(C2(c3ccc(C)cc3)CC2C(=O)Nc2ccc([N+](=O)[O-])cc2O)cc1 (stereo unspecified)	x	16µM	u	n	u
CN(C)CCCN(C(=O)c1ccc(S(=O)(=O)N2CCc3ccccc32)cc1)c1nc2ccc(F)cc2s1	n	u	n	n	n
CCOc1cc(/C=N/Nc2cccc(C(=O)O)c2)ccc1OC(=O)c1ccccc1	n	14µM	u	n	n
O=C(CSc1nc2ccccc2c(=O)n1Cc1ccco1)c1ccccc1	n	n	18µM	n	n[1.84 µM]
O=C(Nc1nc2c(Cl)cccc2s1)c1ccc(Br)o1	n	n	n	u	n[1.84 µM]
SMILES	S2 tox	ATXN2 expr inh	Nrf2 inh	Nrf2 activator	A549 viability
O=S(=O)(/C=C/c1ccccc1)N1CCN(c2ccc(F)cc2)CC1	n	n	n	n	n
Cc1nc(N2CCN(C(=O)c3cccs3)CC2)c2c3c(sc2n1)CCCC3	n	u	18µM	n	u
COc1cc(C(CCN2CCCCC2)c2c(OC)cc(OC)c3c2OC(=O)CC3c2ccc(N(C)C)cc2)cc(OC)c1OC (stereo unspecified)	x	x	u	x	n
COc1cc(C(=O)NC(=S)NNC(=O)c2cnccn2)cc(OC)c1OC	n	u	4.6µM	n	n
C[N+](C)(C)CCC(=O)N1C/C(=C/c2ccccc2)C(=O)/C(=C\c2ccccc2)C1	x	8.4µM	n	u	n
O=c1oc2ccccc2c(O)c1/C=C1\C=Nc2ccccc21	n	n	n	n	n
COc1ccc(-c2nn(CC(=O)NCCc3ccccc3)c(=S)n2C)cc1	n	u	u	n	n
Cc1ccc(NC(=O)c2cc(NC(=O)CCC(=O)O)ccc2N2CCCCC2)cc1	n	n	n	n	n
COCCn1c(C)cc(C(=O)CSc2nnc3ccccn23)c1C	n	7.1µM	u	n	n
O=C(Nc1ccccc1C(=O)Nc1nnc(C(F)(F)F)s1)c1ccccc1Cl	u	12.6µM	6.51µM	n	16.4µM
CC[C@H](C)Cc1cn([C@@H](CCCCNC(=O)OC(C)(C)C)C(=O)NCCCCCCCCCCC(=O)N2CCN(C(=O)OC(C)(C)C)CC2)nn1	u	u	10µM	n	u
Cc1ccc(C)c(NS(=O)(=O)c2cc(C(N)=O)ccc2C)c1	n	n	n	n	n
COc1ccc(-c2csc(NC(=O)Cc3cc(OC)c(OC)c(OC)c3)n2)cc1OC	n	n	20.6µM	n	u
CCCN1/C(=C2/SC(=S)N(CC)C2=O)C=Cc2ccccc21	u	n	u	n	18µM
O=C(/C=C/c1ccc(-c2ccccc2[N+](=O)[O-])o1)c1ccc(Br)cc1	n	u	n	2.5µM	n
COc1cccc(/C=N/Nc2cc(-n3nc(C)cc3-c3ccccc3)ncn2)c1O	u	u	n	n	n
CC(=S)/C=C1\Sc2ccccc2N1C	n	n	n	n	u
CCOc1cccc(N)c1	n	n	n	n	n
CCn1cnc2sc(-c3ccccc3)cc2c1=O	n	n	u	n	n
COC1CCCN(C(=O)c2ccc3oc(Cc4ccc(Cl)cc4)nc3c2)C1 (stereo unspecified)	n	n	n	n	n
CCSc1ncc(Cl)c(C(=O)N(Cc2ccc(N(C)C)cc2)Cc2ccco2)n1	x	x	18µM	n	n
O=C(C[n+]1ccc2ccccc2c1)c1ccccc1	n	n	n	n	n
COc1cccc(Nc2ccc([N+](=O)[O-])c3nonc23)c1	u	n	u	n[9.22 µM]	18µM
COc1cc(-c2ccc3cc(OC)c(OC)c(OC)c3c2)cc(OC)c1OC	n	x	x	n	x
COc1ccc(CN(C(=O)CSc2nnc(-c3ccccc3C)o2)c2ccc(F)cc2)cc1	u	u	x	n	n
CCCOc1ccc(CNC(=O)C(NS(=O)(=O)c2cccs2)C(C)C)cc1 (stereo unspecified)	u	n	x	n	n
O=C(Nc1cccc(Br)c1)c1cccc(OC(=S)N2CCOCC2)c1	u	u	16µM	n	n
